Results on 18 compounds are retold here after PMC5540273 (PLoS ONE, 2017).

Molecules are shown by their SMILES.

Test systems include CDK4; CDK5; CDK7; CDK8; CDK9; CDKL1; CDKL2; CDKL3; CDKL5; CHEK1.
Conditions in all cases: concentration: 1 μM, replicates: in singlicate; n = 1
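Further: KINOMEscan kinase panel screen.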

In the case of `CC(C)(C)c1ccc(C(=O)Nc2cn3cc(-c4cccnc4)ccc3n2)cc1`, the “%Inh” value is given as 0% in the assay with CDK4; 3% with CDK5; 35% in the assay with CDK7; 6% with CDK8; 12% in the assay on CDK9; 39% in the assay on CDKL1. The “%Inh” value in the assay on CDKL2 turned out to be 6%; in the assay with CDKL3, 20%; in the assay with CDKL5, 0%; in the assay on CHEK1, 25%.

Consider `Cl.Oc1ccc(-c2nc(-c3ccccc3)[nH]c2-c2ccncc2)cc1` [SB-428218], for which the “%Inh” value with CDK4, in the assay on CDK5, in the assay with CDK7, with CDK8, with CDK9 and in the assay with CDKL1 was 0% each time. For the same compound, the “%Inh” value in the assay with CDKL2 is listed as 32%; in the assay on CDKL3 it was 0%; with CDKL5 it was 0%; in the assay with CHEK1, 0%.

For `Cc1cc(NCC(c2ccccc2)c2ccccc2)nc(NCc2ccc(C(F)(F)F)cc2)n1` [GW497681], the “%Inh” value stood at 0% with CDK4; 0% in the assay with CDK5; 0% in the assay with CDK7; 28% in the assay on CDK8; 0% in the assay with CDK9; 0% in the assay on CDKL1. Besides, the “%Inh” value in the assay with CDKL2 is on record as 12%; with CDKL3, 0%; in the assay on CDKL5, 0%; in the assay with CHEK1, 0%.

As for `Cn1ccc2ncnc(Oc3ccc(NC(=O)Nc4ccccc4)cc3)c21`, the “%Inh” value was determined as 0% with CDK4; 0% in the assay with CDK5; 13% in the assay with CDK7; 12% with CDK8; 9% in the assay with CDK9; 36% with CDKL1. In addition, the “%Inh” value was found to be 2% in the assay on CDKL2, 0% in the assay with CDKL3, 17% in the assay on CDKL5 and 1% in the assay with CHEK1.

As for `CCCc1ccc(S(=O)(=O)NC2CCN(c3ccnc(Nc4ccc(F)cc4)n3)C2)cc1` (stereo not drawn) [GSK1379715], the “%Inh” value in the assay on CDK4 is 0%; with CDK5, 0%; with CDK7 it was 0%; in the assay on CDK8, 0%; in the assay with CDK9, 0%; with CDKL1, 13%. Further, the “%Inh” value with CDKL2 turned out to be 38%; with CDKL3, 0%; with CDKL5, 0%; in the assay with CHEK1, 6%.

Regarding `COc1cc2nccc(Nc3ccc(NC(=O)c4ccc(C)cc4)c(O)c3)c2cc1OC.Cl` [GW440132], the “%Inh” value amounted to 35% in the assay on CDK4; 0% in the assay with CDK5; 75% in the assay on CDK7; 33% in the assay with CDK8; 0% with CDK9; 4% in the assay with CDKL1. Also, the “%Inh” value turned out to be 13% with CDKL2, 0% in the assay with CDKL3, 0% in the assay on CDKL5 and 0% in the assay with CHEK1.

`Nc1ncnc2[nH]c(-c3ccccc3)nc12` [AH5015]: the “%Inh” value in the assay with CDK4 is 7%; with CDK5, 0%; in the assay with CDK7 it was 0%; in the assay on CDK8, 0%; in the assay with CDK9 it was 0%; with CDKL1, 6%. The “%Inh” value is on record as 32% with CDKL2, 0% with CDKL3, 0% with CDKL5 and 0% with CHEK1.

`Cc1cccc(-c2nc(Nc3ccncc3)c3ccccc3n2)n1` [GW855857]: the “%Inh” value with CDK4 came to 0%; in the assay on CDK5, 0%; in the assay with CDK7 it was 0%; in the assay with CDK8, 65%; in the assay on CDK9 it was 0%; with CDKL1 it was 47%. The “%Inh” value in the assay on CDKL2 is given as 10%; in the assay on CDKL3 it was 0%; with CDKL5, 0%; with CHEK1, 0%.

With `COc1cccc(NC(=O)NC2CCN(c3ccnc(Nc4ccc(F)cc4)n3)C2)c1` (stereo not drawn) [GSK1379721], the “%Inh” value in the assay with CDK4 is given as 0%; with CDK5, 0%; with CDK7 it was 0%; in the assay on CDK8, 61%; in the assay with CDK9 it was 14%; in the assay with CDKL1, 5%. Also, the “%Inh” value came out at 61% in the assay with CDKL2, 0% in the assay on CDKL3, 7% with CDKL5 and 2% in the assay on CHEK1.

Consider `COC(=O)c1c(-c2ccccc2)c2cc(C(=O)O)ccc2c(=O)n1Cc1ccccc1`, for which the “%Inh” value with CDK4 was determined as 0%; in the assay with CDK5, 0%; with CDK7 it was 0%; in the assay on CDK8, 13%; in the assay on CDK9 it was 0%; in the assay on CDKL1, 0%. For the same compound, the “%Inh” value in the assay with CDKL2 was 6%; in the assay with CDKL3, 4%; with CDKL5, 21%; in the assay with CHEK1 it was 0%.

Consider `CCn1c(-c2ccccn2)nc2cnccc21` [SB-736398], for which the “%Inh” value with CDK4 came to 34%; in the assay on CDK5, 0%; in the assay on CDK7, 0%; in the assay on CDK8, 39%; in the assay with CDK9, 0%; in the assay with CDKL1, 9%. The “%Inh” value in the assay on CDKL2 is 17%; in the assay on CDKL3, 0%; in the assay on CDKL5, 0%; in the assay with CHEK1, 0%.

As for `CC(C)(C)c1ccc(C(=O)Nc2cn3cc(Cl)ccc3n2)cc1`, the “%Inh” value in the assay on CDK4 was found to be 0%; in the assay on CDK5, 18%; in the assay on CDK7, 0%; in the assay on CDK8, 7%; in the assay on CDK9, 0%; in the assay with CDKL1, 19%. Further, the “%Inh” value in the assay with CDKL2, in the assay with CDKL3, in the assay with CDKL5 and in the assay with CHEK1 was 0% in each case.

Regarding `CS(=O)(=O)c1ccc(-c2c(-c3ncn[nH]3)sc(N3CCOCC3)c2C#N)cc1`, the “%Inh” value with CDK4 is on record as 1%; with CDK5 it was 38%; in the assay on CDK7, 31%; with CDK8 it was 18%; in the assay with CDK9, 6%; in the assay with CDKL1 it was 22%. For the same compound, the “%Inh” value in the assay on CDKL2 is 7%; with CDKL3 it was 13%; in the assay with CDKL5 it was 0%; with CHEK1 it was 0%.

As for `Cl.c1ccc(-c2n[nH]cc2-c2ccnc(-c3ccc(CN4CCOCC4)cc3)c2)nc1` [GW776245], the “%Inh” value in the assay with CDK4 came to 0%; with CDK5, 12%; with CDK7 it was 0%; in the assay on CDK8, 52%; in the assay on CDK9, 0%; with CDKL1, 59%. For the same compound, the “%Inh” value in the assay with CDKL2 is recorded as 9%; in the assay with CDKL3 it was 6%; with CDKL5 it was 0%; with CHEK1, 0%.

With `Cc1cc(-c2ccc3c(c2)CC[C@@H](N[C@@H](C)c2ccccc2)C3)cnc1N.Cl` [GW412617], the “%Inh” value in the assay with CDK4 amounted to 26%; in the assay with CDK5, 4%; in the assay with CDK7 it was 0%; with CDK8 it was 14%; in the assay on CDK9, 0%; with CDKL1 it was 0%. The “%Inh” value with CDKL2 amounted to 18%; with CDKL3, 0%; in the assay on CDKL5, 0%; in the assay with CHEK1 it was 14%.

As to `Fc1cc(Cl)ccc1Nc1ccnc2cc(I)ccc12` [GW551191], the “%Inh” value with CDK4 came to 23%; in the assay with CDK5, 0%; in the assay on CDK7, 0%; in the assay on CDK8, 7%; in the assay with CDK9, 0%; in the assay with CDKL1, 0%. Besides, the “%Inh” value was found to be 21% in the assay on CDKL2, 0% in the assay with CDKL3, 3% with CDKL5 and 0% with CHEK1.

Take `O=c1cc(N2CCOCC2)nc2n(Cc3cccc(Cl)c3Cl)ccn12` [GSK2286295]: the “%Inh” value in the assay with CDK4 came out at 0%; in the assay on CDK5, 0%; with CDK7 it was 0%; with CDK8, 0%; in the assay on CDK9 it was 14%; in the assay with CDKL1, 0%. Moreover, the “%Inh” value in the assay on CDKL2 came out at 7%; in the assay with CDKL3 it was 0%; with CDKL5, 2%; in the assay on CHEK1, 0%.

Take `COc1ccccc1-c1ccc2c(NC(=O)C3CC3)n[nH]c2n1` [SB-711239]: the “%Inh” value in the assay on CDK4 was 33%; in the assay with CDK5 it was 0%; in the assay on CDK7, 0%; in the assay on CDK8, 44%; in the assay with CDK9 it was 0%; with CDKL1 it was 18%. In addition, the “%Inh” value with CDKL2 was 23%; in the assay with CDKL3, 20%; in the assay with CDKL5 it was 3%; in the assay with CHEK1 it was 11%.
